The structures appear in SMILES notation. Where “and” joins values, the source holds several entries; their conditions need not be identical. Identical values can stand only once. This is part of a sample that, as a whole, favours compounds with a hit. Of some 83,000 tested, about 20% had one in any assay.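 Method: cells in 96-well plates; compound added at one concentration; 48 h incubation; percent growth measured; values under 10 scored active.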 A number with no mark means an inactive call. Calls of active or inactive are those of the source.

This experiment has as its system MDA-MB-468 breast. In words: NCI-60 one-dose screen, 48 h (100 = growth as untreated, 0 = no growth, -100 = all killed). The settings on record: 10 µM unless noted.
As to `CCc1ccc(OCc2ccccc2C(=O)Nc2ccc3nc(C)cc(N)c3c2)cc1`, the growth was -58.4% (active). For `Cc1cc(NCc2cc(Nc3ccnc4cc(Cl)ccc34)ccc2F)nc(Cl)n1` the value was -3.4% (active); for `N#C/C(=C\c1ccccn1)c1nc2cc(Cl)ccc2s1`, 55.5%.

`COc1cc(C(C)n2cc(-c3ccccc3)nn2)ccc1OC1CCCCC1` (stereo unspecified): the growth was 8.89% (active). Turning to `CC1=C/C(=C(\c2ccc(N(C)C)cc2)c2ccc([N+](C)(C)C)cc2)C=CC1=[N+](C)C`, the growth is 70.6%. For `O=C(Nc1ccccc1)c1sc(-c2cccc(C(F)(F)F)c2)cc1O`, the growth was 92.3%. Consider `Cc1nc2ccccc2n1C(=O)C[C@@H]1NC(=S)NC1=O`, for which the growth was 95.7%. For the molecule `N#Cc1ccc(OC(=O)Nc2cc(Cl)cc(Cl)c2)cc1`, the growth was -16.4% [100 µM] (active). The value for `N#Cc1c(NC(=O)c2cccc(Br)c2)sc2c1CCCC2` was 59.3%.

As for `NS(=O)(=O)OCC1OC(n2cnc3cncnc32)C(O)C1O` (stereo unspecified), the growth was 5.51% [0.1 µM] (active) and -18.9% [0.1 µM] (active). For `CCOC(=O)c1ccc(N2NC(=O)/C(=C/c3ccc([N+](=O)[O-])o3)C2=O)cc1` the value was 106%.

As for `COc1cc(C2CC(c3cccc(Nc4ccncc4)c3)=Nc3c(N)ncnc3N2)cc(OC)c1OC` (stereo unspecified), the growth is 47.6%. On to `O=C(c1ccccc1)N(CCCCl)C(=O)N(CCCCl)C(=O)c1ccccc1`, for which the growth is 94.2%. `COc1ccc(OC)c2ncccc12`: the growth is 89.9%. On to `Fc1ccc(-c2nc(-c3ccc(-c4nc5ccc(F)cc5[nH]4)cc3)no2)cc1`, for which the growth was 56.2%. For the molecule `Cc1ccc(S(=O)(=O)N/N=C/c2cn(-c3ccc(F)cc3)nc2-c2ccc(S(C)(=O)=O)cc2)cc1`, the growth was 97%.

Turning to `N#Cc1cnn2c(-c3ccc(Cl)cc3)nc(NC3CC3)nc12`, the growth is 97%.

`COc1ccc(C[C@H](N)C(=O)N[C@@H]2[C@@H](CO)OC(n3cnc4c(N(C)C)ncnc43)[C@@H]2O)cc1` (stereo partly specified): the growth was -70.8% (active). Take `CC(Sc1nc2ccccc2c(=O)n1CCc1ccc(S(N)(=O)=O)cc1)C(=O)Nc1ccc(Cl)cc1` (stereo unspecified): the growth was 84%. For `Nc1c(C(=O)c2ccccc2)nnc2ncnn12` the value was 99.7%; for `COc1ccc(Cn2cc3c(c2-c2ccccc2)CC(C)(C)c2cnoc2-3)cc1`, 3.53% (active); for `Cc1ccc(-c2cc3nc(C(Cl)Cl)nc(-c4ccc(S(=O)(=O)N(C)C)cc4)n3n2)cc1`, 82%. The value for `O=CN1N=C(c2ccc(Cl)cc2)CC1c1cccc(Nc2ccnc3cc(Cl)ccc23)c1` (stereo unspecified) was -0.854% (active); that for `COc1ccc(C(=O)c2cc(OC)c(OC)c(OC)c2)cc1/C=C/C(=O)c1ccc(OC)c(OC)c1` was 8.42% (active); that for `NC1CCC(Nc2nc(NCc3ccc(-c4ccccc4O)nc3)c3ncn(C4CCCC4)c3n2)CC1` (stereo unspecified) was -73.7% (active).

In the case of `COc1ccc(-c2nc(-c3ccccc3OCc3ccccc3OC)nc(C)c2C(C)=O)cc1`, the growth was 72%.

(Values after PubChem BioAssay (NCI).)
